Sampled rows, rich in hits. Any-hit rate of the full collection: about 3.6%.
PLK1 PBD inh: blocks phosphopeptide binding to human PLK1 polo-box domain; P53350; Plk1 PBD binding of FITC phosphopeptide, fluorescence polarization; Potency, µM, inactives show max response, negative = inhibition, hits mostly inhibitors; 360,000 compounds, 2.8% hits; AID 720504; further: potency means the concentration at half of the fitted maximal effect; series mostly up to about 57 µM; on the % scale 0 is the no-effect control and ±100 the full control effect; nearly all actives have a fitted effect of over 65% in size
VDR inhibitor: blocks the human vitamin D receptor; P11473; 400,000 compounds, 0.93% hits; Potency, µM, for inactives: max response, negative = inhibition, most hits filed as inhibitors; VDR-SRC2-3 peptide fluorescence polarization, 2 h; further: potency means the concentration at half of the fitted maximal effect; on the % scale 0 is the no-effect control and ±100 the full control effect
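Measured by FP: displacement of SRC2-3 coactivator peptide from VDR by library compounds, following a two-hour ambient incubation.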
Rango complex inh: prevents formation of the Rango-importin beta complex | Q14974 | Rango CFP/YFP FRET sensor + importin beta, 45 min | Potency, µM (titrated, usually from 92.2 µM), for inactives: at the highest dose inhibition of complex formation | 340,000 compounds, 0.031% hits; calls by dose curve;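 further: potency means the concentration at half of the fitted maximal effect; 0% = DMSO wells and 100% = buffer wells lacking importin beta; nearly all actives have a fitted effect of over 15% in size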
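Inhibition scored from the CFP 486 nm/YFP 530 nm FRET ratio 45 min after adding 0.125 microM importin beta to 50 nM Rango biosensor preincubated 5 min with compound (room temperature, PBS with DTT, Tween-20, BSA). No-importin wells as positive control.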
PI5P4Ka inh: inhibitors of human PI5P4K alpha; PI5P4Kalpha enzyme, ADP-Glo luminescence, 60 min; active compounds read low; max response, %; 330,000 compounds, 1.2% hits; AID 652105; active means max response of -50% or lower; inconclusive means between -30% and -50%; inactive means -30% or higher; further: value at the top dose of about 77 µM; on the % scale 0 is the no-effect control and ±100 the full control effect
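Reactions run in 0.038 M HEPES pH 7.4, 0.28 mM EGTA, 0.1% CHAPS and 5% DMSO, with PI5P4Kalpha, substrate, compound and 5 microM ATP final, one hour at room temperature. Readout is ADP-Glo luminescence.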
Rango dissoc inh: inhibition of RanGTP-driven Rango-importin beta dissociation; O95149+P62826; 340,000 compounds, 0.071% hits; Potency, µM (titrated, usually from 46.1 µM), for the others: at the highest dose activity change, negative = inhibition; Biochemical FRET Rango-importin beta, RanGTP-induced dissociation; calls by dose curve; further: potency means the concentration at half of the fitted maximal effect; % of control where 0% means no effect; nearly all actives have a fitted effect of over 45% in size
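Rango FRET biosensor (snurportin-1 IBB flanked by N-terminal EYFP and C-terminal CFP10) at 0.1 uM, with 0.25 uM importin beta in PBS, 1mM DTT, 0.02% Tween-20, 0.1% BSA. 0.6 uM Ran, 2mM GTP and 0.2 uM RCC1 were then added for 45 min at room temperature. Inhibition read as loss of FRET rise.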
GCN5L2 inh: inhibitors of human GCN5L2 histone acetyltransferase; Q92830; GCN5L2 HAT assay, ThioGlo1 CoA-SH fluorescence; Potency, µM (doses to about 58.9 µM), for the others: top-dose activity change, negative = inhibition, usual class: inhibitors; 390,000 compounds, 0.21% hits; AID 504327; further: potency means the concentration at half of the fitted maximal effect; on the % scale 0 is the no-effect control and ±100 the full control effect
Target sequence (Q92830 whole entry, looked up): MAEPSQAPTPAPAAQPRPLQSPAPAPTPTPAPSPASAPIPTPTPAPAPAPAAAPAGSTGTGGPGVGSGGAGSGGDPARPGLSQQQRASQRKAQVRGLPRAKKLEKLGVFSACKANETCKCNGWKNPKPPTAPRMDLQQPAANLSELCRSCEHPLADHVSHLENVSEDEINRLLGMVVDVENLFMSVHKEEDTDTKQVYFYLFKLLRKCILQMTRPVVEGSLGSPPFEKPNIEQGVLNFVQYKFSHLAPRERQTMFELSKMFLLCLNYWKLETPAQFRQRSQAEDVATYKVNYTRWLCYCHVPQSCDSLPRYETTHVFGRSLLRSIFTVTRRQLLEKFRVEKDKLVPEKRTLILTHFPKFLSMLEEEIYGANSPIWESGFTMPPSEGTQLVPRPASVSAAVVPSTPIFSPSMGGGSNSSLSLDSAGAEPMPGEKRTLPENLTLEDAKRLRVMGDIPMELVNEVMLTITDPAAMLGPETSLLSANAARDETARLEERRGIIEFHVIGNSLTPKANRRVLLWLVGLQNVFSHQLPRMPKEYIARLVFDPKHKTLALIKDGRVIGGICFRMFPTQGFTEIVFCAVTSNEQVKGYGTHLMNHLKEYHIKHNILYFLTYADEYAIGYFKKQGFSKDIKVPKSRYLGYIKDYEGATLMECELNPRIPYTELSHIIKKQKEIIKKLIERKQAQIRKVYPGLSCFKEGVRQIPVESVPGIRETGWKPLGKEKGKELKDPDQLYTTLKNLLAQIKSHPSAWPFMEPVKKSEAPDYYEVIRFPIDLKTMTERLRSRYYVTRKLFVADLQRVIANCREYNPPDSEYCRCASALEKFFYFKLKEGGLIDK
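Enzyme at 20nM final was mixed with library compounds for 15 min at room temperature. Peptide H3(1-25) at 75uM, acetyl-CoA at 70uM and ThioGlo1 at 50uM were then added. Plates were read immediately and after 20 min (Ex340nm/Em540nm).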
The depositor's hits bear a star; u = inconclusive; x = not tested or not shown. Unless noted, the call rests on the fitted dose curve; in most records, active means well fitted curve in the direction sought with a large enough effect; inconclusive means small, poorly fitted or top-dose-only effect, or another doubt; inactive means no such curve, though single readings can be large; an effect the other way counts as inactive or inconclusive.

SMILES	PLK1 PBD inh	VDR inhibitor	Rango complex inh	PI5P4Ka inh	Rango dissoc inh	GCN5L2 inh
O=C(CC(C(=O)O)c1cccc(Cl)c1)c1ccccc1 (stereo not drawn)	3.5%	-0.6%	-0.9%	6.2	-6.9%	0.5%
CC(=O)c1cccc(NC(=O)CCCNC(=O)c2ccc(Cl)cc2)c1	0.1%	2.2%	u	-1.0	-0.1%	1.9%
CCCN1CNc2c(c(=O)[nH]c(=S)n2CCc2c(OC)cccc2OC)C1	x	-17.5%	x	x	x	x
Cc1cc(C)c2c(n1)sc1c(=O)n(-c3cc(Cl)ccc3C)nnc12	x	10.5%	x	x	x	3.8%
Cn1nc(C(C)(C)C)cc1N1C(=O)CCC1(C)C(=O)NC1CCCCC1 (stereo not drawn)	-6.1%	x	x	6.6	x	x
CCOC(=O)c1c(-c2ccc3ccccc3c2)csc1NC(=O)CCCC(=O)O	23.8µM*	-24.0%	-0.1%	-1.7	-4.0%	-13.5%
CC(Sc1nc(-c2ccccc2)cc(C(F)(F)F)n1)C(=O)O (stereo not drawn)	26.7µM*	-23.4%	u	13.7	-16.0%	-9.1%
COc1ccc(NC(=O)CSc2nc(-c3ccco3)cc(C(F)(F)F)n2)cc1OC	x	-6.3%	x	x	x	-1.9%
CCC(C)NC(=O)CNC(=O)c1nn(-c2ccc(OC)c(Cl)c2)c(=O)c2ccccc12 (stereo not drawn)	-12.2%	-21.3%	1.6%	-1.6	12.2%	-10.1%
COC(=O)C1=C(C)NC(=O)NC1c1ccc(-c2ccccc2Cl)o1 (stereo not drawn)	18.9µM*	1.7%	u	5.6	0.0%	1.0%
CC[C@]12c3[nH]c4cc(-c5ccco5)ccc4c3CCN1C(=O)[C@@H](CC(=O)NCCCOC)C[C@@H]2C(=O)N1CCN(C(=O)c2ccco2)CC1	21.2µM*	u	u	u	u	-1.0%
CC1=CC2=NC(=O)CC(C)(C(=O)N(CC(=O)NC3CCCC3)c3ccccc3C)N2C=C1 (stereo not drawn)	29.9µM*	-20.0%	-1.6%	-5.3	36.8%	7.2%
CCOC(=O)C1=C(C)N(CCCC(=O)O)C(=O)NC1c1ccccc1OS(=O)(=O)c1ccccc1[N+](=O)[O-] (stereo not drawn)	-16.4%	-26.8%	1.4%	-75.8*	-3.6%	x
O=C(O)c1ccc2[nH]c3c(c2c1)CSCC3	u	44.7µM*	u	-8.7	-0.9%	-5.6%
CC1OC(CC(=O)O)CC2=C1C(=O)c1c(O)cccc1C2=O (stereo not drawn)	2.38µM*	10µM*	5.4%	-23.3	-15.1%	x
CCOC(=O)c1cc(CC)sc1NC(=O)c1cc(OCC)c(OCC)c(OCC)c1	26.7µM*	u	1.7%	x	1.7%	1.0%
CCOC(=O)C1=C(C)NC(=S)NC1c1ccc(-c2ccc(Cl)cc2)o1 (stereo not drawn)	-12.1%	-21.4%	-1.4%	6.9	9.4%	-6.5%
O=[N+]([O-])c1ccc(-n2nnnc2-c2ccccc2)cc1	10.6µM*	22.4µM*	0.8%	-25.4	8.5%	-1.5%
CN(C)C(=O)CCc1ccc2c3c([nH]c2c1)[C@]1(CCc2ccccc2)[C@@H](C(=O)N2CCCCC2)C[C@H](CC(=O)NCc2cccc(C(F)(F)F)c2)C(=O)N1CC3	26.7µM*	u	3.5%	u	9.8%	-2.2%
CNc1cc(C)c(C#N)c2nc3ccccc3n12	-1.5%	-6.6%	u	-5.3	-1.6%	-22.2%
CCCCN(C(=O)CCC(=O)Nc1cc(C)on1)C(C(=O)NC1CCCC1)c1ccc(OCC)cc1 (stereo not drawn)	-0.8%	9.8%	2.2%	1.7	-13.7%	-0.9%
COC(=O)c1c(NC(=O)Nc2ccc(Cl)cc2)sc(C)c1C	0.0%	9.5%	-2.8%	-1.8	3.5%	-3.7%
CCOC(=O)c1c(NC(=O)CCC(=O)O)sc2c1CCCCC2	6.7µM*	u	-0.9%	-20.4	4.6%	-14.3%
CCCN1CNc2c(c(=O)[nH]c(=S)n2CCc2ccccc2OC)C1	x	-3.5%	x	x	x	x
CC(=O)OCCBr	x	1.9%	x	x	x	27.6%
SMILES	PLK1 PBD inh	VDR inhibitor	Rango complex inh	PI5P4Ka inh	Rango dissoc inh	GCN5L2 inh
CCOC(=O)c1[nH]c2ccccc2c1NC(C)=O	-6.8%	-0.5%	0.5%	-1.1	u	-2.6%
CCOC(=O)C1=C(C)N(CCCCCC(=O)O)C(=O)NC1c1ccc(Br)cc1 (stereo not drawn)	-0.2%	-3.8%	-3.2%	-0.6	0.5%	-5.8%
Cc1cc(C)c(C(=O)Cn2cnc3cc([N+](=O)[O-])ccc3c2=O)cc1C	-9.6%	-16.4%	-4.3%	-7.3	-9.0%	-15.6%
Cc1ccc(C(=O)Nc2ccc3c(c2)OCO3)o1	11.9µM*	-4.6%	-1.2%	-23.9	8.4%	-10.2%
COc1ccc(OC)c(NC(=O)Cn2c(=O)cc(-c3ccccc3)c3c(C)nn(C)c32)c1	x	12.6%	x	x	x	-14.8%
CN(C)CCCOc1c2ccccc2n(Cc2ccccc2)[n+]1[O-]	x	4.3%	x	x	x	9.2%
Cc1ccc(N2/C(=N/c3nc(C)cc(C)n3)NC(=O)CC2C(=O)O)cc1 (stereo not drawn)	-1.3%	-4.1%	-0.4%	x	4.3%	-2.6%
CSc1ccc(C(c2c(C(=O)O)[nH]c3ccccc23)c2c(C(=O)O)[nH]c3ccccc23)cc1	10.6µM*	-26.7%	u	-9.6	-13.6%	-25.7%
Cc1ccc([C@H]2C(C(=O)O)=CC[C@@H](c3ccc(Cl)c(Cl)c3)N2S(=O)(=O)c2ccc(C)cc2)cc1	29.9µM*	-26.2%	4.1%	-3.7	20.9%	u
O=C(Nc1cc(S(=O)(=O)N2CCOCC2)ccc1N1CCOCC1)c1ccc(Cl)nc1	29.9µM*	-22.7%	0.2%	-16.5	16.9%	17.7%
CCN(CC)CCNC(=O)c1nn(C)c2c1CS(=O)(=O)c1ccccc1-2	x	-11.1%	x	x	x	-11.1%
CCc1n[nH]c(=S)n1/N=C/c1cc(OC)cc([N+](=O)[O-])c1O	u	-17.9%	1.2%	-57.1*	17.1%	u
COc1cccc(C(Nc2ccccn2)c2oc(CO)cc(=O)c2O)c1 (stereo not drawn)	21.2µM*	u	3.4%	-0.2	-6.8%	-3.3%
C#CCOCCOCCOCCNc1nc(N2CCN(C(=O)CCCCCCCCCCNC(=O)[C@@H](CCC(=O)O)n3cc(CCCCCN)nn3)CC2)nc(N2CCN(C(=O)CCCCCCCCCCNC(=O)[C@H](CO)n3cc(CCCSC)nn3)CC2)n1	u	-13.1%	-2.9%	-2.0	0.0%	-3.9%
Cc1cccc(C(=O)Nc2cccnc2Cl)c1	8.44µM*	-8.8%	-3.0%	-0.5	39.5%	-1.2%
FC(F)(F)c1ccccc1-c1ccc2ncnc(NCc3cccnc3)c2c1	x	u	x	x	x	-8.4%
Nc1cc(C(=O)O)ccc1Sc1ccccc1C(=O)O	10.6µM*	u	u	u	-4.5%	-26.5%
CCOC(=O)C1CCCN(C(=S)Nc2ccc(Nc3ccccc3)cc2)C1 (stereo not drawn)	21.2µM*	-9.5%	-0.3%	-9.4	9.3%	-16.1%
O=C(CSc1nccn1Cc1ccc(F)cc1)NCc1ccc(F)cc1	x	2.0%	x	x	x	-17.0%
C=CCNC(=O)C1CC(=O)N(c2ccc(Br)cc2)C1 (stereo not drawn)	-1.2%	6.2%	2.9%	-4.7	1.3%	1.2%
CC(=O)Nc1c(C)nn(-c2ccccc2)c1N1CCC(C(=O)Nc2ccccc2C(F)(F)F)CC1	x	-1.0%	x	x	x	-8.1%
